Screens from PubChem BioAssay.
Dicer inh = inhibitors of human Dicer processing of pre-microRNA; 6% of 47,000 active; cat-ELCCA pre-miR-21 Dicer processing, chemiluminescence; active compounds read high; Q9UPY3; AID 1347074; z-score at 25 µM; in the data active means z-score above about 3, passing the limit was not always enough;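 further: higher signal means more uncleaved substrate so more Dicer inhibition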
Target sequence (Q9UPY3 whole entry, looked up): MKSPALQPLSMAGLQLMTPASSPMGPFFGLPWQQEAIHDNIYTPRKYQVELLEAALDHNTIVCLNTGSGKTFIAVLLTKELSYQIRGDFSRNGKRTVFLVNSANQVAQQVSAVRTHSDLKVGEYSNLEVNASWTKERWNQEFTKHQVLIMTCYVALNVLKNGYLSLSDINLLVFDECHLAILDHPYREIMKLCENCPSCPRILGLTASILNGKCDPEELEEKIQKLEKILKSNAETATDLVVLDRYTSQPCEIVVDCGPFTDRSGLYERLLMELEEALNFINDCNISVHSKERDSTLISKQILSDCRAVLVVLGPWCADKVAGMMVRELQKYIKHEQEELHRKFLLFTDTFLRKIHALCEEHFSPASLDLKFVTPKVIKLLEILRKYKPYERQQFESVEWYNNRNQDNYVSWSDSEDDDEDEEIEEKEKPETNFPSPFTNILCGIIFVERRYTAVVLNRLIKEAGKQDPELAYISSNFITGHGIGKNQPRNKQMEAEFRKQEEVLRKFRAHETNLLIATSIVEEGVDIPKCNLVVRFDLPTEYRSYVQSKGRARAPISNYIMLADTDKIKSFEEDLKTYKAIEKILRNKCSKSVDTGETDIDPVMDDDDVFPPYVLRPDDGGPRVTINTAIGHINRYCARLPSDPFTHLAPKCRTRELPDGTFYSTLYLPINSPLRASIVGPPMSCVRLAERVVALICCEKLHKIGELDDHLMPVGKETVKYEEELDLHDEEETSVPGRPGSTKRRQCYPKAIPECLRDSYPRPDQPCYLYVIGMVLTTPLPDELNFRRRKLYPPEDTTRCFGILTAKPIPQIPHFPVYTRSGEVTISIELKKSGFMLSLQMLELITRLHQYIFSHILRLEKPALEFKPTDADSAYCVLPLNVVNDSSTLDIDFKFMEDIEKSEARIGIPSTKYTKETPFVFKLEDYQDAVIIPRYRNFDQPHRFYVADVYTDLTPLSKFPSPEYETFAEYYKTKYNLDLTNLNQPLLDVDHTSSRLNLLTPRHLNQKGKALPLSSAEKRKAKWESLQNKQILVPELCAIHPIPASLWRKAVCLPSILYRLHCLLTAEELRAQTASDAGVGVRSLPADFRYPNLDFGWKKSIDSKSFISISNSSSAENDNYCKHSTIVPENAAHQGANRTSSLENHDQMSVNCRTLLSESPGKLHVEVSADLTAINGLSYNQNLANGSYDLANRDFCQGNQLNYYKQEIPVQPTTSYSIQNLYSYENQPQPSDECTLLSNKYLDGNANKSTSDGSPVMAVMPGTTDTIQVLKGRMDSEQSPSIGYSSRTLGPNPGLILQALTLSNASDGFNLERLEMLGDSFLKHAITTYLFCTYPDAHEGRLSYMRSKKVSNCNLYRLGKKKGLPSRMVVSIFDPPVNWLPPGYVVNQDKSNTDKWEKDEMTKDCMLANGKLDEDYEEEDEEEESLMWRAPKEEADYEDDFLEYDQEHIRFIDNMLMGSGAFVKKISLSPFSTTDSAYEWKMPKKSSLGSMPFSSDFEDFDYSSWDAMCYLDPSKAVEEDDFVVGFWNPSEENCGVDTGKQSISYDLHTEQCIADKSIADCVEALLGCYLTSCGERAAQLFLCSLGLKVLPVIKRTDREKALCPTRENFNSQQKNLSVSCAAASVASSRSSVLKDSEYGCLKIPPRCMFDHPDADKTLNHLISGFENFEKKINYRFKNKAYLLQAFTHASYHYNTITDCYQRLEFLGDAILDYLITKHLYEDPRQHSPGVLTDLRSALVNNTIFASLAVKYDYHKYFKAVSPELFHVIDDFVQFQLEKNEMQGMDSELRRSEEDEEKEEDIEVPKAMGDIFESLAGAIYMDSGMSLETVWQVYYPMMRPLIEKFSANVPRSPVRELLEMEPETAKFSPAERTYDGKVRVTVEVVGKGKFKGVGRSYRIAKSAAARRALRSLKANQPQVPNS
Numbers stand for hits; 0 = inactive. The full list was thinned out, with hits kept by preference.

SMILES	Dicer inh
CCOC(=O)/C(C#N)=C/N=C(N/N=C(\C)c1ccc(Br)cc1)SC	0
O=[N+]([O-])c1ccc(NCc2ccc(Cl)c(Cl)c2)nc1	0
COc1ccc(/C(O)=C2\C(=O)C(=O)N(CCCN3CCOCC3)C2c2ccc(OC)cc2)cc1 (configuration not stated)	0
O=C(Cn1nnc2sc3c(c2c1=O)CCCC3)Nc1ccccc1	0
O=S(=O)(N/N=C/c1ncc(C(F)(F)F)cc1Sc1ccc(Cl)cc1)c1ccccc1	0
C=CCOc1ccc(/C(O)=C2/C(=O)C(=O)N(CC3CCCO3)C23C(=O)N(C)c2ccccc23)cc1C (configuration not stated)	5.2
O=S(=O)(c1ccc(-c2ccno2)s1)N(Cc1ccccn1)Cc1ccccn1	0
Nc1nc(COc2cccc3cccnc23)nc(Nc2ccc(Cl)cc2)n1	0
Cn1c(-c2ccc(F)cc2)cnc1NCc1ccc(Br)cc1	0
Cc1c(N2C(=O)c3cccc4cccc(c34)C2=O)c(=O)n(-c2ccccc2)n1C	4.37
CS(=O)(=O)c1ccc2nc(N)sc2c1	0
CCCCc1c(C)nc2ccccc2c1SCCC(=O)O	3.7
CCOC(=O)c1nc(-c2ccccc2)sc1-c1ccnn1C(=O)Nc1ccc(Cl)cc1	0
NC(=O)CSc1nc2c(c(C(F)(F)F)n1)CCc1ccccc1-2	0
Cc1ccc(CSC2=NCC(C)N2)cc1 (configuration not stated)	3.2
O=c1cc(-c2ccccc2)nc2nc[nH]n12	0
COc1ccc2sc(/C=C/c3ccc4c(c3)OCO4)[n+](C)c2c1	0
Cc1c(C)c(C)c(C(=O)c2ccccc2C(=O)O)c(C)c1C	0
COc1ccc(C(=O)Oc2cccc3cccnc23)cc1OC	0
Cc1ccc(C2=CC(c3ccccc3)n3nc(NS(C)(=O)=O)nc3N2)cc1 (configuration not stated)	0
O=C1CC(c2ccccc2)CC2=C1C(c1cccc(O)c1)Nc1ccccc1N2 (configuration not stated)	0
Cn1nccc1NC(=O)c1nccnc1C(=O)O	0
Cc1cc(N)n2c(nc3ccccc32)c1C#N	0
Clc1ccc(C2=Nn3c(CSc4ccccc4)nnc3SC2)cc1	0
Cc1ccc2oc(=O)n(Cc3ccc(OC(C)C)cc3)c2c1	3.2
SMILES	Dicer inh
CC(=O)NNc1ncnc2cc(-c3ccc(C(C)(C)C)cc3)sc12	0
Cc1[nH]c2ccccc2c1C1(O)C(=O)N(Cc2ccc3c(c2)OCO3)c2ccccc21 (configuration not stated)	3.9
CCCCCNc1ncnc2c1sc1nc3c(cc12)COC(C)(C)C3	0
O=C1CC(c2ccco2)CC2=C1C(c1ccccc1)n1nc(C(F)(F)F)nc1N2 (configuration not stated)	0
CC(C)C[C@H](NC(=O)OCC1c2ccccc2-c2ccccc21)C(=O)O	4.6
CCOC(=O)c1c(N(C)S(C)(=O)=O)sc(C)c1C	3.65
O=C(O)c1nccnc1C(=O)Nc1cccc2c1CCCC2	0
CCOC(=O)N/N=C(\C)c1ccc(C(F)(F)F)cc1	0
CC(C)CC(NC(=O)c1ccco1)C(=O)O (configuration not stated)	5.2
Cc1nc([N+](=O)[O-])cn1CC(=O)c1ccc(-c2ccccc2)cc1	0
Cc1ccc(NCN2C(=O)c3ccccc3C2=O)c(C)c1	0
COC(=O)C1=C(C)Nc2nc3ccccc3n2C1c1cc(F)cc(F)c1 (configuration not stated)	0
CCC(=O)N1c2c(C)cc(C)cc2C(=C2SC(C(=O)OC)=C(C(=O)OC)S2)C(=S)C1(C)C	0
Nc1c(C(=O)N/N=C/c2ccc3c(c2)OCO3)sc2nnc(-c3ccccc3)c(-c3ccccc3)c12	0
O=c1sc2ccccc2c(NCCCN2CCOCC2)c1[N+](=O)[O-]	0
COc1c(Cl)cccc1-c1cn2ccccc2n1	0
Cc1cc(F)ccc1NC(=O)c1sc2nc(-c3ccncc3)ccc2c1N	0
COc1ccc(OC)c(C2/C(=C(/O)c3ccc(C)cc3)C(=O)C(=O)N2c2cccnc2)c1 (configuration not stated)	0
c1ccc(Cn2c(NCc3cccs3)nc3ccccc32)cc1	3
Cc1sc2nc3sc(CC(=O)NCCO)cn3c(=O)c2c1C	0
O=C(CCc1ccccc1)NC1CCSC1=O (configuration not stated)	0
Cc1ccc(C)n1-c1cc(C(=O)O)cc(C(=O)O)c1	11
COc1ccc(-n2nc(C(=O)O)c(C)c(C#N)c2=O)cc1	0
N/C(=N\O)c1ccc(C2OCCO2)cc1	0
O=C(c1sc2ccccc2c1Cl)N1CCOCC1	0
SMILES	Dicer inh
Brc1cccc(-c2nc3ccccc3[nH]2)c1	0
CCOC(=O)c1cc(N)n(-c2nc3cc(Cl)ccc3s2)n1	0
NC(=O)NC(=S)NC(=O)c1ccccc1Cl	0
Cc1cccc(C)c1NC(=O)C(C)N (configuration not stated)	0
CCc1cc2c(=O)c(-c3nc4ccccc4s3)coc2cc1OC(C)=O	0
COc1ccc(C2=NN3C(C2)c2cc(Br)ccc2OC3c2ccncc2)cc1 (configuration not stated)	8.2
